# Experimental data reported in the supplement of paper PMC8728848.
# The full list was thinned out, with the strongest signals kept by preference.
# B1: DC-Sign (Homo sapiens), Q9NNX6 (protein)
# chain: MSDSKEPRLQQLGLLEEEQLRGLGFRQTRGYKSLAGCLGHGPLVLQLLSFTLLAGLLVQVSKVPSSISQEQSRQDAIYQNLTQLKAAVGELSEKSKLQEIYQELTQLKAAVGELPEKSKLQEIYQELTRLKAAVGELPEKSKLQEIYQELTWLKAAVGELPEKSKMQEIYQELTRLKAAVGELPEKSKQQEIYQELTRLKAAVGELPEKSKQQEIYQELTRLKAAVGELPEKSKQQEIYQELTQLKAAVERLCHPCPWEWTFFQGNCYFMSNSQRNWHDSITACKEVGAQLVVIKSAEEQNFLQLQSSRSNRFTWMGLSDLNQEGTWQWVDGSPLLPSFKQYWNRGEPNNVGEEDCAEFSGNGWNDDKCNLAKFWICKKSAASCSRDEEQFLSPAPATPNPPPA
# Key:
# Assay in all cases: glycan array binding signal (z-score within array); higher = stronger binding
# Conditions in all cases: glycan notation: IUPAC condensed, linker removed
# [1] = molecular target: Fuc(a1-2)Gal(b1-3)GalNAc(a1-3)[Fuc(a1-2)]Gal(b1-4)GlcNAc
# In short: (§1)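 The binding signal is a Z-score computed within each array. Data were drawn from 3228 arrays in the Consortium for Functional Glycomics database, restricted to those with a known protein sequence. Scores were averaged over arrays of the same protein sequence at different concentrations or buffers, and over linkers, and negative values can be taken as non-binding.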
# [2] = molecular target: Fuc(a1-2)Gal(b1-4)GlcNAc(b1-2)Man(a1-3)[Fuc(a1-2)Gal(b1-4)GlcNAc(b1-2)Man(a1-6)]Man(b1-4)GlcNAc(b1-4)[Fuc(a1-6)]GlcNAc
# In short: as §1
# [3] = molecular target: Fuc(a1-2)Gal(b1-4)[Fuc(a1-3)]GlcNAc(b1-2)Man(a1-3)[Fuc(a1-2)Gal(b1-4)[Fuc(a1-3)]GlcNAc(b1-2)Man(a1-6)]Man(b1-4)GlcNAc(b1-4)[Fuc(a1-6)]GlcNAc
# In short: as §1
# [4] = molecular target: Fuc(a1-2)Gal(b1-4)[Fuc(a1-3)]GlcNAc(b1-3)Gal(b1-4)[Fuc(a1-3)]GlcNAc
# In short: as §1
# [5] = molecular target: Fuc(a1-2)Gal(b1-4)[Fuc(a1-3)]GlcNAc(b1-3)Gal(b1-4)[Fuc(a1-3)]GlcNAc(b1-3)Gal(b1-4)[Fuc(a1-3)]GlcNAc
# In short: as §1
# [6] = molecular target: Fuc(a1-2)Gal(b1-4)[Fuc(a1-3)]GlcNAc(b1-3)[Neu5Ac(a2-6)Gal(b1-4)GlcNAc(b1-6)]Gal(b1-4)Glc
# In short: as §1
# Fuc(a1-2)[Gal(a1-3)]Gal = molecular target: Fuc(a1-2)[Gal(a1-3)]Gal
# In short: as §1
# [7] = molecular target: Fuc(a1-2)[Gal(a1-3)]Gal(b1-3)GlcNAc
# In short: as §1
# [8] = molecular target: Fuc(a1-2)[Gal(a1-3)]Gal(b1-3)GlcNAc(b1-3)GalNAc
# In short: as §1
# [9] = molecular target: Fuc(a1-2)[Gal(a1-3)]Gal(b1-4)[Fuc(a1-3)]GlcNAc(b1-3)GalNAc
# In short: as §1
# [10] = molecular target: Fuc(a1-2)[GalNAc(a1-3)]Gal(b1-3)GalNAc(a1-3)[Fuc(a1-2)]Gal(b1-4)GlcNAc
# In short: as §1
# [11] = molecular target: Fuc(a1-2)[GalNAc(a1-3)]Gal(b1-3)GlcNAc
# In short: as §1
# [12] = molecular target: Fuc(a1-2)[GalNAc(a1-3)]Gal(b1-4)GlcNAc(b1-3)Gal(b1-4)GlcNAc(b1-3)Gal(b1-4)GlcNAc
# In short: as §1
# [13] = molecular target: Fuc(a1-2)[GalNAc(a1-3)]Gal(b1-4)GlcNAc(b1-3)[Fuc(a1-2)[GalNAc(a1-3)]Gal(b1-4)GlcNAc(b1-6)]GalNAc
# In short: as §1
# [14] = molecular target: Fuc(a1-3)[Gal(b1-4)]GlcNAc(b1-3)Gal(b1-3)[Fuc(a1-4)]GlcNAc
# In short: as §1
# [15] = molecular target: Fuc(a1-3)[Gal(b1-4)]GlcNAc(b1-3)Gal(b1-4)[Fuc(a1-3)]GlcNAc
# In short: as §1
# [16] = molecular target: Fuc(a1-3)[Gal(b1-4)]GlcNAc(b1-3)Gal(b1-4)[Fuc(a1-3)]GlcNAc(b1-3)Gal(b1-4)[Fuc(a1-3)]GlcNAc
# In short: as §1
# [17] = molecular target: Fuc(a1-3)[Gal3S(b1-4)]GlcNAc6S
# In short: as §1
# [18] = molecular target: Fuc(a1-3)[GalNAc(b1-4)]GlcNAc6S
# In short: as §1
# Gal(a1-3)Gal(b1-4)Glc = molecular target: Gal(a1-3)Gal(b1-4)Glc
# In short: as §1
# [19] = molecular target: Gal(a1-3)Gal(b1-4)[Fuc(a1-3)]GlcNAc(b1-2)Man(a1-3)[Gal(a1-3)Gal(b1-4)[Fuc(a1-3)]GlcNAc(b1-2)Man(a1-6)]Man(b1-4)GlcNAc(b1-4)GlcNAc
# In short: as §1
# [20] = molecular target: Gal(a1-4)Gal(b1-3)GlcNAc(b1-2)Man(a1-3)[Gal(a1-4)Gal(b1-3)GlcNAc(b1-2)Man(a1-6)]Man(b1-4)GlcNAc(b1-4)GlcNAc
# In short: as §1
# [21] = molecular target: Gal(b1-3)GlcNAc(b1-3)Gal(b1-3)GlcNAc
# In short: as §1
# [22] = molecular target: Gal(b1-3)[Fuc(a1-4)]GlcNAc(b1-3)Gal(b1-3)[Fuc(a1-4)]GlcNAc
# In short: as §1
# [23] = molecular target: Gal(b1-4)GlcNAc(b1-2)[Gal(b1-4)GlcNAc(b1-6)]Man(a1-6)[GlcNAc(b1-4)][Gal(b1-4)GlcNAc(b1-2)Man(a1-3)]Man(b1-4)GlcNAc(b1-4)GlcNAc
# In short: as §1
# [24] = molecular target: Gal(b1-4)GlcNAc(b1-3)Gal(b1-4)GlcNAc(b1-2)[Gal(b1-4)GlcNAc(b1-3)Gal(b1-4)GlcNAc(b1-6)]Man(a1-6)[Gal(b1-4)GlcNAc(b1-3)Gal(b1-4)GlcNAc(b1-2)Man(a1-3)]Man(b1-4)GlcNAc(b1-4)GlcNAc
# In short: as §1
# [25] = molecular target: Gal(b1-4)GlcNAc(b1-3)Gal(b1-4)GlcNAc(b1-3)Gal(b1-4)GlcNAc(b1-2)Man(a1-3)[Gal(b1-4)GlcNAc(b1-3)Gal(b1-4)GlcNAc(b1-3)Gal(b1-4)GlcNAc(b1-2)Man(a1-6)]Man(b1-4)GlcNAc(b1-4)[Fuc(a1-6)]GlcNAc
# In short: as §1
# [26] = molecular target: Gal(b1-4)GlcNAc(b1-3)Gal(b1-4)GlcNAc(b1-3)[Gal(b1-4)GlcNAc(b1-3)Gal(b1-4)GlcNAc(b1-6)]GalNAc
# In short: as §1
# [27] = molecular target: Gal(b1-4)GlcNAc(b1-3)Gal(b1-4)GlcNAc(b1-6)[Gal(b1-3)]GalNAc
# In short: as §1
# Gal3S(b1-3)GlcNAc = molecular target: Gal3S(b1-3)GlcNAc
# In short: as §1
binder,measurement,setting,value
B1,glycan array binding signal (z-score),[1],-0.14
same,glycan array binding signal (z-score),[2],-0.182
same,glycan array binding signal (z-score),[3],9.49
same,glycan array binding signal (z-score),[4],12.6
same,glycan array binding signal (z-score),[5],6.53
same,glycan array binding signal (z-score),[6],-0.045
same,glycan array binding signal (z-score),Fuc(a1-2)[Gal(a1-3)]Gal,0.684
same,glycan array binding signal (z-score),[7],-0.126
same,glycan array binding signal (z-score),[8],-0.189
same,glycan array binding signal (z-score),[9],-0.164
same,glycan array binding signal (z-score),[10],-0.193
same,glycan array binding signal (z-score),[11],-0.122
same,glycan array binding signal (z-score),[12],-0.15
same,glycan array binding signal (z-score),[13],-0.189
same,glycan array binding signal (z-score),[14],5.28
same,glycan array binding signal (z-score),[15],2.48
same,glycan array binding signal (z-score),[16],8.36
same,glycan array binding signal (z-score),[17],-0.13
same,glycan array binding signal (z-score),[18],1.43
same,glycan array binding signal (z-score),Gal(a1-3)Gal(b1-4)Glc,-0.198
same,glycan array binding signal (z-score),[19],-0.165
same,glycan array binding signal (z-score),[20],-0.131
same,glycan array binding signal (z-score),[21],-0.156
same,glycan array binding signal (z-score),[22],2.51
same,glycan array binding signal (z-score),[23],-0.187
same,glycan array binding signal (z-score),[24],0.026
same,glycan array binding signal (z-score),[25],-0.137
same,glycan array binding signal (z-score),[26],-0.146
same,glycan array binding signal (z-score),[27],-0.097
same,glycan array binding signal (z-score),Gal3S(b1-3)GlcNAc,-0.136
